Test results taken from PubChem BioAssay AID1159580 (chemical genetic matrix, 2015).
About 2,000 (36%) of roughly 5,500 compounds were called active. Not shown: some 18% with an inconclusive outcome. Cut-off read from the data, not from the text of the source: active = normalized growth mostly below about 0.91 (no sharp cut-off); inconclusive = no clear call, values can overlap the other calls; inactive = mostly above about 0.92. Some of the results follow.

Assay: chemical genetic growth profiling, strain panel (AID 1159580);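 note: tested at 20 µM; growth read once vehicle control cultures reached saturation at 30 °C; 1 = growth at the plate median or of vehicle wells; lower values mean less growth of the strain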
Details: S. cerevisiae deletion strains, growth OD

Measured: normalized growth

C=C1C2CCC3(C)C(c4ccoc4)OC(=O)CC13OC1CC(OC(C)=O)C(C)(C)C(CC(=O)OC)C12C (stereo unspecified)
inactive: locus YAL021C, strain ccr4, active compounds read low 1.02 | locus YAL026C, strain drs2, active compounds read low 1.01 | locus YAL030W, strain snc1, active compounds read low 1 | locus YBL061C, strain skt5, active compounds read low 0.993 | locus YBR009C, strain hhf1, active compounds read low 1 | locus YBR021W, strain FUR4, active compounds read low 1 | locus YBR023C, strain chs3, active compounds read low 1 | locus YBR171W, strain sec66, active compounds read low 1.01 | locus YBR229C, strain ROT2, active compounds read low 1 | locus YBR231C, strain swc5, active compounds read low 1.02 | locus YBR279W, strain paf1, active compounds read low 1.01 | locus YCL011C, strain gbp2, active compounds read low 1 | locus YCL016C, strain dcc1, active compounds read low 1 | locus YCL029C, strain bik1, active compounds read low 0.995 | locus YCL061C, strain MRC1, active compounds read low 1.01 | locus YCL069W, strain vba3, active compounds read low 1 | locus YCR088W, strain abp1, active compounds read low 1.01 | locus YDL005C, strain med2, active compounds read low 0.985 | locus YDL035C, strain GPR1, active compounds read low 0.993 | locus YDL040C, strain nat1, active compounds read low 1.01 | locus YDL074C, strain BRE1, active compounds read low 1.02 | locus YDL101C, strain DUN1, active compounds read low 1 | locus YDL185W, strain tfp1, active compounds read low 0.999 | locus YDL192W, strain arf1, active compounds read low 0.985 | locus YDR001C, strain nth1, active compounds read low 1.01 | locus YDR069C, strain doa4, active compounds read low 1.01 | locus YDR101C, strain arx1, active compounds read low 1.05 | locus YDR137W, strain rgp1, active compounds read low 0.899 | locus YDR159W, strain sac3, active compounds read low 1.03 | locus YDR162C, strain NBP2, active compounds read low 0.991 | locus YDR195W, strain ref2 1 | locus YDR297W, strain sur2, active compounds read low 1.02 | locus YDR318W, strain mcm21, active compounds read low 0.992 | locus YDR334W, strain swr1, active compounds read low 1.03 | locus YDR335W, strain msn5, active compounds read low 1 | locus YDR388W, active compounds read low 1 | locus YDR392W, strain spt3, active compounds read low 1.01 | locus YDR502C, strain sam2, active compounds read low 0.994 | locus YEL003W, strain gim4, active compounds read low 1.01 | locus YEL037C, strain rad23, active compounds read low 1.02 | locus YEL061C, strain CIN8 (second series), active compounds read low 1.01 | locus YEL061C, strain CIN8, active compounds read low 1 | locus YER015W, strain faa2, active compounds read low 1.01 | locus YER016W, strain bim1, active compounds read low 1.01 | locus YER110C, active compounds read low 0.99 | locus YER111C, strain swi4, active compounds read low 0.988 | locus YER155C, strain BEM2 (second series), active compounds read low 1.02 | locus YER155C, strain BEM2, active compounds read low 1.01 | locus YER167W, strain BCK2, active compounds read low 1.01 | locus YFR010W, strain ubp6, active compounds read low 1.01 | locus YGL078C, strain dbp3, active compounds read low 1.01 | locus YGL086W, strain mad1, active compounds read low 0.998 | locus YGL167C, strain pmr1, active compounds read low 1.01 | locus YGL173C, strain kem1, active compounds read low 0.998 | locus YGL227W, strain vid30, active compounds read low 1 | locus YGL240W, strain doc1, active compounds read low 0.991 | locus YGL248W, strain PDE1, active compounds read low 0.993 | locus YGL253W, strain hxk2, active compounds read low 0.981 | locus YGR135W, strain pre9, active compounds read low 0.983 | locus YGR252W, strain gcn5, active compounds read low 0.923 | locus YHR013C, strain ard1, active compounds read low 1.01 | locus YHR027C, strain rpn1, active compounds read low 1.02 | locus YHR030C, strain SLT2, active compounds read low 1.01 | locus YHR079C, strain IRE1 (second series), active compounds read low 1 | locus YHR094C, strain hxt1, active compounds read low 0.999 | locus YHR129C, strain ARP1, active compounds read low 1.01 | locus YHR142W, strain chs7, active compounds read low 0.99 | locus YHR200W, strain rpn10, active compounds read low 1 | locus YIL066C, strain RNR3, active compounds read low 1.01 | locus YIL073C, strain SPO22, active compounds read low 0.973 | locus YIL125W, strain kgd1, active compounds read low 0.998 | locus YIR030C, strain dcg1, active compounds read low 0.998 | locus YJL092W, strain hpr5, active compounds read low 1.02 | locus YJL095W, strain BCK1 (second series), active compounds read low 1.02 | locus YJL095W, strain BCK1, active compounds read low 1.01 | locus YJL115W, strain asf1, active compounds read low 1.01 | locus YJL129C, strain trk1, active compounds read low 0.969 | locus YJL134W, strain LCB3, active compounds read low 1.01 | locus YJL154C, strain vps35, active compounds read low 1.03 | locus YJL164C, strain tpk1, active compounds read low 0.997 | locus YJL166W, strain qcr8, active compounds read low 1.02
